Screening data (PubChem)
An excerpt weighted towards active compounds, which were near 1.4% of everything screened.
BCLXL inh = blocks human Bcl-xL binding to Bim BH3 peptide; Q07817; GST-Bcl-xL / FITC-Bim BH3 peptide fluorescence polarization; inhibition, % at 10.9 µM; 320,000 tested, 0.7% active; AID 2129;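 active means inhibition above the mean of all tested compounds plus 3 SD, cutoff set per campaign, cut at about 30% in these data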;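 further: 0% = DMSO wells and 100% = unlabeled Bim-BH3 peptide competitor; inhibitors lower millipolarization by displacing the labeled peptide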
Target sequence (Q07817 whole entry, looked up): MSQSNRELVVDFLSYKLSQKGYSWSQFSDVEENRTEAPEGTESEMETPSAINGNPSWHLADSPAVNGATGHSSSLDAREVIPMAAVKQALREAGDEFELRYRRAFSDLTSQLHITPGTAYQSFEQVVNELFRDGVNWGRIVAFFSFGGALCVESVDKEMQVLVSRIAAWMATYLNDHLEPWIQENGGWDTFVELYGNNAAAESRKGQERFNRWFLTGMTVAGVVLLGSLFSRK
MEX-5 binding = C. elegans MEX-5 TCR-2 RNA binding activity. Q9XUB2. MEX-5/FITC-TCR2 RNA binding, fluorescence polarization; stronger effect = lower value. activity score (negative = inhibition of binding), % at 10 µM. 300,000 tested, 0.38% active;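 active means inhibition past about -25% in most replicates, and total fluorescence under double the plate's negative control median, limit read from the data; inconclusive means replicates evenly split on the limit, or fluorescence at least double controls; inactive means too little inhibition in most replicates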;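 further: 0% = DMSO and -100% = 5 µM competing unlabeled TCR2 RNA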
GLD-1 TGE inh = GLD-1-TGE RNA interaction inhibition (C. elegans); Q17339; purified GLD-1 + fluorescein TGE RNA, fluorescence polarization; inhibition, % at 5.96 µM; 320,000 tested, 0.44% active; AID 2280;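 active means percent inhibition above a per-plate cutoff, the plate mean of test compounds plus 3 SD, cut at about 30% in these data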;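 further: 0% = DMSO wells with GLD-1 and probe and 100% = wells lacking GLD-1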
Target sequence (Q17339 whole entry, looked up): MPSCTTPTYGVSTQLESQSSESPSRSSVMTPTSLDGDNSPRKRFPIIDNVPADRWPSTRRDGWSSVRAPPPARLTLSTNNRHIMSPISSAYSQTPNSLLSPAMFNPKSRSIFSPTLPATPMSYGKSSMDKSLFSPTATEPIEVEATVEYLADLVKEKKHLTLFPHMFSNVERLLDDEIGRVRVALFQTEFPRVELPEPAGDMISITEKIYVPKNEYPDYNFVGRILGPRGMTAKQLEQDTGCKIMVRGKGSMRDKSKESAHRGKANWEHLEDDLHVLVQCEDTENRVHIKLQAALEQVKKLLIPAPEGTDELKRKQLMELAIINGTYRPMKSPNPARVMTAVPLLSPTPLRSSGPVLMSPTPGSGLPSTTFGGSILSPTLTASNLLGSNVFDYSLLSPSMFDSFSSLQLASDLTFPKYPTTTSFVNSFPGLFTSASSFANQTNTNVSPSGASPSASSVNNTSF
eLon inh = inhibits E. coli Lon protease. AID 602123. 360,000 tested, 0.42% active. P0A9M0. purified E. coli Lon protease, fluorescence polarization. inhibition, % at 7.94 µM; in the data active means inhibition above about 13%, passing the limit was not always enough;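 further: 0% = enzyme with probe and DMSO and 100% = no enzyme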
MCL1 BIM primary = MCL1-BIM-BH3 interaction inhibition (human); GST-MCL1 / FITC-Bim-BH3 fluorescence polarization; AID 2057; 320,000 tested, 0.68% active; inhibition, % at 10.9 µM;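 active means inhibition above the mean inhibition of all tested compounds plus 3 SD, set per campaign, cut at about 40% in these data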;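 further: 0% = DMSO wells and 100% = unlabeled Bim-BH3 peptide control; higher means more loss of mP so more displacement of Bim peptide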
eLon confirm = E. coli Lon inhibition confirmation. shares compounds with eLon inh. purified E. coli Lon, fluorescence polarization. inhibition, % at 7.94 µM. 1,400 tested, 31% active. AID 602230; in the data active means inhibition above about 16%;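 further: 0% = enzyme with probe and DMSO and 100% = no enzyme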
* marks the source's active call; other numbers are inactive results; i = inactive; ? = inconclusive; · = not tested or not shown; + = active, no number.

SMILES | BCLXL inh | MEX-5 binding | GLD-1 TGE inh | eLon inh | MCL1 BIM primary | eLon confirm
COc1ccccc1Cc1c(C2CCCCC2)nc2c3ccccc3ccn12 | · | · | · | 2.5 | · | ·
CC1(C(=O)Nc2cccc3cccnc23)CCN1C(=O)CC1CC1 (stereo unspecified) | · | · | · | -10.7 | · | ·
COc1ccccc1N1CCN(C2CCCCC2NS(=O)(=O)c2ccc(Cl)cc2)CC1 (stereo unspecified) | -1.2 | 0.6 | 9.7 | 25.4* | -6.5 | -3.7
O=C(c1ccccc1)c1ccc(C(=O)N2CCN(c3ccccc3Cl)CC2)cc1 | 3.7 | · | 3.8 | 18.1* | 6.1 | 4.9
CC(=O)OCc1nc2ccccc2s1 | 2.1 | -0.8 | 6.1 | -7.3 | 2.4 | ·
Nc1[nH]c(C(=O)c2ccccc2)c(-c2cccnc2)c1C(=O)NCCc1ccc(Cl)cc1Cl | · | · | · | + | · | -1.2
CCCNC(=O)c1ccc2c(=O)c(O)c(C)[nH]c2c1 | 10.8 | -13.3 | -1.4 | 1.1 | 16.9 | ·
CCc1nc2ccc(C(=O)Nc3ccc(OC)c(OC)c3)cn2c1N(C)Cc1ccc(N(C)C)cc1 | · | · | · | 0.7 | · | ·
CC(=O)N1CCN(S(=O)(=O)c2ccc(S(=O)(=O)N3CCCC(C)C3)cc2)CC1 (stereo unspecified) | 1.5 | -0.7 | 0.1 | 22.3* | -3.2 | -14.0
CNC(=O)CSc1nc2cccnc2n1-c1ccc(F)cc1 | · | 2.2 | · | 28.3* | · | -11.3
CC(C)CC(NC(=O)OC(C)(C)C)C(=O)O (stereo unspecified) | 4.5 | -1.7 | 2.7 | 18.6* | -3.3 | -6.3
O=C(Nc1cccc(C(=O)N2CCCCC2)c1)C1CCCC1 | · | · | · | 16.0* | · | -5.6
CC1(C(=O)NS(=O)(=O)c2ccccc2Cl)CCN1C(=O)C1(c2ccc(Cl)cc2)CCC1 (stereo unspecified) | · | · | · | 4.8 | · | ·
Cc1c(C(=O)NCc2ccccc2C(F)(F)F)sc(=O)n1Cc1ccc(Cl)c(Cl)c1 | · | · | · | -9.3 | · | ·
COc1ccc(C(=O)COC(=O)c2ccccc2C(=O)N(C)c2ccccc2)c(OC)c1 | -0.9 | 0.2 | -6.3 | 40.1* | 2.0 | 8.4
Clc1cccc(-c2nc3ccc(Cl)cn3c2Cc2ccsc2)c1 | · | · | · | 19.6* | · | 112.7*
CC(OC(=O)CCCN=C1NS(=O)(=O)c2ccccc21)C(=O)Nc1ccccc1F (stereo unspecified) | 6.2 | 1.7 | 0.9 | 2.8 | -6.1 | ·
CCCCNc1ccc2c3c(cccc13)C(=O)N(CCCC)C2=O | · | ? | · | 134.7* | · | i
c1coc(-c2cnc3ccccc3n2)c1 | · | · | · | 35.5* | · | 6.0
O=C(Cc1cccc2ccccc12)Nc1nc2ccccc2[nH]1 | -1.4 | -2.4 | 7.3 | 64.8* | -0.3 | 3.4
Cn1c2ccccc2c(=O)c2ccc(NCc3ccc4c(c3)OCO4)cc21 | · | · | · | 17.2* | · | 3.0
CCCNC(=O)c1ccc2c(=O)c(O)c(-c3ccc(F)cc3)[nH]c2c1 | 5.9 | -89.8* | 8.4 | 163.0* | 2.3 | 99.7*
CCOCCn1cnc2sc(C(=O)NCC(=O)OCC)c(C)c2c1=O | 7.4 | 2.0 | -1.4 | 15.4* | 7.8 | -3.9
COc1ccc2c(c1)c(=O)c(C(=O)c1ccc(C)cc1)cn2CC(=O)Nc1ccc(F)cc1 | 6.3 | 0.7 | 9.6 | -6.7 | 9.6 | ·
CCNC(=O)C1(C)CCCN(CCOc2ccc(Cl)cc2)C1 (stereo unspecified) | · | · | · | -19.8 | · | ·
SMILES | BCLXL inh | MEX-5 binding | GLD-1 TGE inh | eLon inh | MCL1 BIM primary | eLon confirm
Cc1cc(NC(=O)CCC(=O)N(Cc2ccco2)C2(C(=O)NC3CCCCC3)CCCCC2)no1 | -1.2 | -1.6 | -4.3 | 20.6* | -1.6 | -2.5
CC12CCC(C(=O)NNC(=O)c3ccc(Br)cc3)(OC1=O)C2(C)C (stereo unspecified) | 3.3 | -1.0 | -5.0 | 18.2* | 4.6 | -17.3
CCOC(=O)C1=C(C)NC2=C(C(=O)C(C(=O)OCC)C(c3ccco3)C2)C1c1ccccn1 (stereo unspecified) | 3.0 | 1.3 | 7.5 | 44.4* | 10.4 | -0.6
NC(=S)N/N=C/c1coc2ccc(Cl)cc2c1=O | 1.6 | 0.1 | 9.1 | 13.1* | 9.2 | 23.8*
NC(=O)C1CCCN(C(=O)c2[nH]c(C(F)(F)F)nc2-c2ccccc2)C1 (stereo unspecified) | · | · | · | -11.7 | · | ·
COc1ccccc1/C=C(\C#N)C(=O)Nc1ccc(S(N)(=O)=O)cc1 | 4.0 | -0.2 | -10.2 | -4.3 | -4.8 | ·
COc1cc(C2c3cc(O)c(OC)cc3CC(C(=O)O)C2CO)ccc1O (stereo unspecified) | · | · | · | -13.9 | · | ·
CCc1nc2c(OCCOc3ccc(F)cc3)cccn2c1N(C)C(=O)c1ccc(C)cc1 | · | · | · | -0.8 | · | ·
C[C@H](CO)N1C[C@H](C)[C@H](CN(C)C(=O)Nc2cccc(F)c2)Oc2cc(C#CC3(O)CCCC3)ccc2S1(=O)=O | · | · | · | 12.5* | · | -2.4
COCCCNC(=O)c1ccccc1Oc1ccccc1 | 11.9 | -1.3 | -0.4 | -4.2 | -4.5 | ·
CCN1CCN(c2nc3ccccn3c(=O)c2C=O)CC1 | 30.8* | -7.8 | 11.0 | 20.2* | 30.0 | -2.6
O=C(c1cccs1)N(CC1CCCO1)c1nc(-c2ccccc2)cs1 (stereo unspecified) | 3.9 | -0.8 | 3.3 | 16.5* | 7.0 | 17.1*
CC(C)N1CC=C2C(C#N)=C(N)C(C#N)(C#N)C(c3ccccc3)C2C1 (stereo unspecified) | 117.0* | ? | 92.7* | 52.8* | 128.2* | 19.8*
O=C1c2ccc3c4c(ccc(c24)C(=O)N1CCCCO)C(=O)N(CCCCO)C3=O | · | -12.2 | · | 49.8* | · | 50.5*
NC(=O)c1ccc(NC(=O)COC(=O)CCC2CCCC2)cc1 | · | · | · | -1.7 | · | ·
C[C@@H]1CN([C@@H](C)CO)S(=O)(=O)c2ccc(Br)cc2O[C@@H]1CN(C)C(=O)NC1CCCCC1 | · | · | · | 1.3 | · | ·
O=C1C(NS(=O)(=O)c2cccs2)=C(N2CCN(c3cccc(C(F)(F)F)c3)CC2)C(=O)c2ccccc21 | 17.0 | -0.9 | 15.5 | 21.9* | 15.2 | -0.5
COc1ccc(-c2csc(C(NC(C)=O)c3ccc(F)c(F)c3)n2)cn1 (stereo unspecified) | · | · | · | -5.9 | · | ·
Cc1ccn2cc(-c3cccc(NC(=O)C(C)C)c3)nc2c1 | 3.3 | 0.4 | 3.6 | -0.4 | 1.1 | ·
Nc1c(Cl)cc(-c2[nH]c3cc(C(=O)NCCO)ccc3c(=O)c2O)cc1Cl | 2.5 | ? | 3.5 | + | 17.9 | 193.1*
COc1ccc(O)c(C(=O)c2cnn(-c3ccccn3)c2)c1 | 0.2 | 1.7 | -6.2 | 84.2* | -7.8 | -12.5
C=CCN(C(=O)COc1ccccc1)c1nnc(-c2ccncc2)s1 | 7.3 | 0.8 | 5.5 | 18.3* | 5.2 | -8.3
COCCN(CCOC)Cc1cc(=O)oc2cc(C)cc(C)c12 | · | · | · | -2.5 | · | ·
Cc1cc[n+](-c2nc3ccccc3nc2[N-]S(=O)(=O)c2ccccc2)cc1 | 17.2 | 0.1 | 11.8 | 1.9 | 17.3 | ·
O=C(Nc1cccc(-n2cnnn2)c1)C1CCCN(Cc2cccc(C(F)(F)F)c2)C1 (stereo unspecified) | · | 0.3 | · | -10.4 | · | ·
O=C(Nc1ccccc1Cl)c1cc(C2CCCN(C(=O)C3CCCCC3)C2)on1 (stereo unspecified) | · | · | · | 4.2 | · | ·
O=C1c2cc(CO)cc(O)c2C(=O)c2c(O[C@@H]3OC(CO)[C@@H](O)[C@@H](O)[C@@H]3O)cccc21 (stereo partly specified) | 11.4 | -4.8 | 9.8 | 6.1 | 14.4 | ·
COc1ccc(OC)c(NC(=O)C2(C)CCN2Cc2ccc(OC)c3ccccc23)c1 (stereo unspecified) | · | · | · | 4.9 | · | ·
Nc1ccc(S(N)(=O)=O)cc1 | -1.8 | -1.6 | 1.6 | · | -1.2 | ·
